Inconclusive results are not listed. A number with no mark means an inactive call. The source made the active and inactive calls. Calls follow the shape of the dose curve; as a rule, active = well fitted activation curve with a large enough effect in the signal ratio in the repeat runs (not every such curve was filed as active); inconclusive = weak or mixed curves, or effect the other way; inactive = no such curve, though single readings can be large or run the other way; the % refers to the signal ratio.
% is scaled to controls: 0 for no effect and ±100 for the full control effect.

In this test the target is Glucocorticoid receptor (Homo sapiens) (UniProt P04150). Kind of test: qHTS assay to identify small molecule agonists of the glucocorticoid receptor (GR) signaling pathway (AID 720691). The conditions noted are these: GR-bla HeLa, beta-lactamase reporter ratio, 18 h; series mostly up to 62.4 µM; activation: at the top concentration. From the text: U.S. Tox21 Program National Center for Advancing Translational Sciences [NCATS] NIH Chemical Genomics Center [NCGC] U.S. Environmental Protection Agency [EPA] National Institutes of Environmental Health Sciences [NIEHS] National Toxicology Program [NTP] U.S. Food and Drug Administration [FDA] Tox21 Assay Overview: The Glucocorticoid receptor (GR) is one of the members of the nuclear receptor family of ligand-dependent transcription factors. GR plays a critical role in carbohydrate, protein and lipid metabolisms and programmed cell death. CellSensor GR-bla HeLa cell line (Invitrogen) contains a beta-lactamase reporter gene under the control of the glucocorticoid response element stably integrated into HeLa cells, a cervical cancer cell line that expresses glucocorticoid receptor. The activation of the reporter gene under culture conditions can be detected by fluorescence intensity. This cell line has been used to screen the Tox21 10K compound library and to identify the compounds that activate the GR signaling.
Chain of Glucocorticoid receptor (Homo sapiens) (P04150 whole entry, looked up): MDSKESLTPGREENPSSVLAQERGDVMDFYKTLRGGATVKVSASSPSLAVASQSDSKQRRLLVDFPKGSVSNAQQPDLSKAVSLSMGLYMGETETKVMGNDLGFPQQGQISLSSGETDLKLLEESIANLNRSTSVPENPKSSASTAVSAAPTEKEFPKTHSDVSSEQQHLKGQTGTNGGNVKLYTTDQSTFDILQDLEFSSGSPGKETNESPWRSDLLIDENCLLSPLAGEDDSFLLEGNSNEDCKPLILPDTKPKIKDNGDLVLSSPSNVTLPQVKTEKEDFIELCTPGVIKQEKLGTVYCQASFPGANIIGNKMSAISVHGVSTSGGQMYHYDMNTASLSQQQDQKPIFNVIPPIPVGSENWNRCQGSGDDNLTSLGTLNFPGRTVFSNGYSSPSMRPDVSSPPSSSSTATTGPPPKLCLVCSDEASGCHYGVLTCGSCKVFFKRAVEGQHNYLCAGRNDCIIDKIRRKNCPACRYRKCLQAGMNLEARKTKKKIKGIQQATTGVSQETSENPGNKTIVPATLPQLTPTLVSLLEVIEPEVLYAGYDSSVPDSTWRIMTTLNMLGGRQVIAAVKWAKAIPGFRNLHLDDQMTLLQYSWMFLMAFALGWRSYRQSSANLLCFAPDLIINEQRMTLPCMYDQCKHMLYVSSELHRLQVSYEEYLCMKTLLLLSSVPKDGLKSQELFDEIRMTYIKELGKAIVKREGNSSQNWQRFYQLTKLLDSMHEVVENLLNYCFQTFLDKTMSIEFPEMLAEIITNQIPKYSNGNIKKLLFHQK
Tox21 Assay Protocol Summary: The GR-bla HeLa cells were dispensed at 1500 cells/6 ul/well in 1536-well black wall/clear bottom plates using a Multidrop Combi (ThermoFisher Scientific, Waltham, MA) dispenser. After the assay plates were incubated at a 37 C/5% CO2 incubator for 4 hours, 23 nL of compounds dissolved in DMSO, positive controls or DMSO only was transferred to the assay plate by a pintool station (Kalypsys, San Diego, CA). The plates were incubated at 37 C for 18 hours. After 1 uL of LiveBLAzerTM B/G FRET substrate was added using a Flying Reagent Dispenser (Aurora Discovery, San Diego, CA), the plates were incubated at room temperature for 2 hours, and fluorescence intensity was measured by an Envision plate reader (PerkinElmer, Shelton, CT).
For orientation: qHTS replaces the single test concentration by a dilution series.
As to `COc1ccc(-c2cc(=O)c3c(O)cc(O[C@@H]4O[C@H](CO[C@@H]5O[C@@H](C)[C@H](O)[C@@H](O)[C@H]5O)[C@@H](O)[C@H](O)[C@H]4O)cc3o2)cc1O`, the “activation” value is -1.56%.
Regarding `C=C(C)C(=O)OCCNC(C)(C)C`, the “activation” value is -0.766%.
Same read-out and setting: the same measure for `O=C(NCC(O)CO)c1c(I)c(C(=O)NCC(O)CO)c(I)c(N(CCO)C(=O)CO)c1I` (stereo not given): -0.392% [at 29.2 µM]; for `Cc1ccc2c(c1)OCC(=O)CO2`: -0.304%; for `CC(C)NCC(O)COc1cccc2[nH]ccc12` (stereo not given): -0.507%.
The same measure, in the same setting: the same measure for `C[Si](C)(C)C`: -0.875%.
Take `Cc1cccc(C)c1NC(=O)c1ccccc1C(=O)O`: the “activation” value was 0.489%.
Turning to `CC(C(=O)O)c1ccc2c(c1)CC(=O)c1ccccc1S2` (stereo not given), the “activation” value was -0.0603%.
`CC(C)c1ccc2cc(C(C)C)ccc2c1`: the “activation” value was 0.688%.
Consider `CC(CN)CC(C)(C)CCN` (stereo not given), for which the “activation” value was 0.375% [at 79.2 µM].
On to `O=C(O)c1ccc(Cl)cc1Cl`, for which the “activation” value was -2.27% [at 79.2 µM].
For the compound `CNC(=O)[C@H]1O[C@@H](n2cnc3c(NCc4cc(Cl)ccc4OCc4cc(C)no4)ncnc32)[C@H](O)[C@@H]1N`, the “activation” value was 1.49%.
In the case of `O=C(OCC1(COC(=O)c2cccnc2)CCCC(COC(=O)c2cccnc2)(COC(=O)c2cccnc2)C1O)c1cccnc1`, the “activation” value was -1.66%.
Same read-out and setting: the same measure for `FC(F)(F)c1ccccc1-n1ccnc1`: -4.26%; for `CCCCNC1CC(C)(C)NC(C)(C)C1`: 0.277%.
As for `CCCCCCN`, the “activation” value is 1.82%.
For `CC1=C(C(=O)O)N2C(=O)[C@@H](NC(=O)[C@H](N)c3ccc(O)cc3)[C@H]2SC1`, the “activation” value is 0.75% [at 29.2 µM].
Consider `CCCCOCCOC(=O)COc1nc(Cl)c(Cl)cc1Cl`, for which the “activation” value was -1.35%.
Turning to `CC(=O)Nc1ccc(S(=O)(=O)Nc2ccc([N+](=O)[O-])cc2)cc1`, the “activation” value is 0.0626%.
`NCCN1CCOCC1`: the “activation” value was 0.851%.
On the same count and under the same terms, next, `CN(C)c1ccc(C=O)cc1`: -6.94%.
Turning to `COc1ccc2c(c1OC)C(=O)O[C@@H]2[C@H]1c2c(cc3c(c2OC)OCO3)CCN1C`, the “activation” value was -1.62%.
Turning to `ClCCCl`, the “activation” value was -3.89%.
Take `COc1cc(C(=S)N2CCOCC2)cc(OC)c1OC`: the “activation” value was -0.321%.
As to `CC(=O)OC(C)OC(=O)C(C)c1ccc(-c2ccccc2)c(F)c1` (stereo not given), the Potency entry was “inactive”.
`Cc1ccc(S(=O)(=O)O)c(C)c1`: the “activation” value is -1.26%.
Turning to `CCN1CCc2nc(N)oc2CC1`, the “activation” value was 0.961%.
Consider `CC[C@H](C)C(=O)O[C@H]1C[C@H](O)C=C2C=C[C@H](C)[C@H](CC[C@@H](O)C[C@@H](O)CC(=O)O)[C@H]21`, for which the Potency entry is “inactive”.
Regarding `C[Si](C)=O`, the activation was 1.09% [at 6.9 µM].
For the compound `CCO[Si](CCCS)(OCC)OCC`, the “activation” value is 1.36%.
For `O=C(O)CCSSCCC(=O)O`, the “activation” value was -2.77% [at 79.2 µM].
Consider `Cc1ccccc1OCC(O)CO` (stereo not given), for which the “activation” value is 0.321%.
For `C=COCCOCCOCCOC=C`, the “activation” value was 4.99%.
For the compound `OCCCCC(O)CO` (stereo not given), the “activation” value is 0.547%.
Regarding `O=C(c1ccc(O)cc1)c1ccc(O)c(O)c1O`, the “activation” value was -5.55% [at 79.2 µM].
With `Nc1ccc([N+](=O)[O-])c(N)c1`, the “activation” value is 0.148%.
Turning to `COc1cc(N)ccc1C`, the “activation” value was -3.85%.
Take `COc1ccc(C2CNC(=O)C2)cc1OC1CCCC1` (stereo not given): the “activation” value is -1.93% [at 29.2 µM].
Consider `CCOc1cc([N+](=O)[O-])c(OCC)cc1N1CCOCC1`, for which the “activation” value is 4.18%.
Regarding `C[C@@H](O)[C@H]1C(=O)N2C(C(=O)O)=C(SCCN=CN)C[C@H]12`, the “activation” value is -1.34% [at 29.2 µM].

Source of the values: PubChem BioAssay (Tox21).
